From PubChem
Hits are enriched below; roughly 5.2% of the tested compounds scored in any of these assays.
Sfp inh: blocks B. subtilis Sfp PPTase activity | Q9F4F7 | Biochemical Sfp PPTase activity, qHTS | Potency, µM, hits mostly inhibitors | 310,000 compounds, 3.5% hits;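 further: the enzyme is Sfp with the accession as filed and its product quenches rhodamine fluorescence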
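Fluorescence-quenching assay: 15 nM Sfp-PPTase preincubated 15 min at room temperature with compound, then 5 uM rhodamine-CoA and 12.5 uM BHQ-2-labelled YbbR peptide added. Fluorescence (ex 525/em 598 nm) read at start and after 30 min; difference gives rate.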
TrxR1 substrate: substrates of rat thioredoxin reductase 1 | purified TrxR1 substrate turnover, NADPH consumption readout | O89049 | 390,000 compounds, 0.01% hits | Potency, µM (top dose mostly 114 µM); further: nearly all actives have a fitted effect of over 50% in size
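Rat TrxR1, dispensed at 90 nM, was prereduced with 400 uM NADPH (final) for 5 min at ~22 deg C, then incubated with compound 15 min before 400 uM selenite. A first-read NADPH fluorescence drop versus no-compound background flagged substrates.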
PLK1 PBD inh: inhibitors of human PLK1 polo-box domain binding; Potency, µM, hits mostly inhibitors; P53350; Plk1 PBD binding of FITC phosphopeptide, fluorescence polarization; AID 720504; 360,000 compounds, 2.8% hits; further: series mostly up to about 57 µM; nearly all actives have a fitted effect of over 65% in size
IDH1 R132H inh: blocks human mutant IDH1 R132H enzyme. IDH1-R132H enzyme, NADPH consumption, diaphorase/resazurin fluorescence. Potency, µM (doses to about 76.6 µM), actives largely listed as inhibitors. 390,000 compounds, 0.093% hits; further: nearly all actives have a fitted effect of over 65% in size
Target sequence (O75874 whole entry R132H, stated change not applied): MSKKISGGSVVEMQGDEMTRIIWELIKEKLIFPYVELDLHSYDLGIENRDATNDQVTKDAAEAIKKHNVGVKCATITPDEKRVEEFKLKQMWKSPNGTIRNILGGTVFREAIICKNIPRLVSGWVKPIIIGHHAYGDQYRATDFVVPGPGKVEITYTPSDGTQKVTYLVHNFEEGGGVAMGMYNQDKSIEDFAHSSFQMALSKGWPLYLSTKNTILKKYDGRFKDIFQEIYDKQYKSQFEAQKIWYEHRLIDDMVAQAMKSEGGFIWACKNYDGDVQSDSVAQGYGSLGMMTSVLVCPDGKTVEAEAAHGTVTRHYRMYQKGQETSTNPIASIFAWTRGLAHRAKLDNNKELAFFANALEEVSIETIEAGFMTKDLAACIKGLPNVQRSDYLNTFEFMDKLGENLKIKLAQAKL
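IDH1-R132H (0.5 ug/mL) preincubated 30 min with compound, then NADPH (0.016 mM) and alpha-KG (2 mM) added; 80 min at RT, pH 7.5. Remaining NADPH coupled via diaphorase/resazurin to fluorescence (540/590 nm); concentration-response curves normalized to no-enzyme control.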
VDR inh: blocks the human vitamin D receptor | P11473 | VDR-SRC2-3 peptide fluorescence polarization, 2 h | Potency, µM, usual class: inhibitors | 400,000 compounds, 0.93% hits | AID 504847
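Compounds are added to VDR with labelled SRC2-3 coactivator peptide and held 2 h at room temperature. Inhibition of the VDR–peptide interaction is then read as a change in fluorescence polarization.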
TrxR1 inh: blocks rat thioredoxin reductase 1; O89049; recombinant rTrxR1, NADPH fluorescence consumption, selenite substrate; Potency, µM (highest dose often 114 µM), usual class: inhibitors; 390,000 compounds, 1% hits; AID 588453; further: nearly all actives have a fitted effect of over 65% in size
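Rat TrxR1 (90 nM in the dispensed reagent) was pre-reduced with 400 uM NADPH for 5 min at room temperature, then incubated with compound for 15 min. After 400 uM selenite was added, NADPH fluorescence (Ex 340/Em 450 nm) was followed for 8 min.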
Hits are given with their value; - = inactive; ? = inconclusive; . = no result given; ! = not active in a repeat; [ ] = dose if it differs, or a comment. The call rests on the fitted dose curve; in most records, active means well fitted curve in the direction sought with a large enough effect; inconclusive means small, poorly fitted or top-dose-only effect, or another doubt; inactive means no such curve, though single readings can be large; an effect the other way counts as inactive or inconclusive.

SMILES	Sfp inh	TrxR1 substrate	PLK1 PBD inh	IDH1 R132H inh	VDR inh	TrxR1 inh
CCOc1cc(C(=S)N2CCOCC2)ccc1OC	-	-	24µM	-	-	-
Oc1ccc(/C=N/NC(=S)Nc2cccnc2)c(O)c1O	3.5µM	-	6.7µM	-	50µM	?
O=C(NCc1ccco1)c1cc(-c2cccs2)nc2ccccc12	-	-	-	-	-	-
CC1(C)Oc2cc3c(cc2O1)OC(C)(C)O3	-	.	.	.	.	.
Cc1cc(C)n(S(=O)(=O)c2ccccc2[N+](=O)[O-])n1	-	-	-	-	-	-
COCc1ccc(O)c2ncccc12	-	-	-	-	-	-
COc1ccc(-c2cnc(C)o2)cc1S(=O)(=O)Nc1ccc(C)c(N(C)C)c1	.	-	.	-	-	-
Cc1cc(Cl)ccc1NC(=O)CSc1nnc(-c2ccncc2)n1Cc1ccco1	?	-	-	-	-	-
O=C1NC(=Nc2ccccc2Cl)S/C1=C\c1ccc(C(=O)O)cc1	-	-	-	-	-	-
Cc1cnc(NC(=O)Nc2ccc(OCc3ccccc3)cc2)c(Br)c1	-	-	30µM	-	-	-
O=C(O)c1ccc(Cl)c(S(=O)(=O)N(Cc2ccccc2)c2ccc(Cl)cc2)c1	-	-	30µM	-	-	-
COC(Cn1c2c(c3cc(C)ccc31)CCCC2NCc1ccccc1)OC (stereo not drawn)	-	-	-	-	-	?
COc1cccc(-c2nc(CS(=O)(=O)CC(=O)NC3CCC(C)CC3)c(C)o2)c1 (stereo not drawn)	-	-	24µM	-	?	-
CCn1c2ccccc2c2cc(NC(=O)C(=O)N3CCOCC3)ccc21	-	-	21.2µM	-	-	-
CN(C)S(=O)(=O)Oc1cc(Cl)ccc1C(=O)Nc1ccc(F)cc1F	-	-	23.8µM	-	-	-[11.4 µM]
C=Cc1ccc(CC2(C)C(=O)Nc3ccc(Cl)cc32)cc1 (stereo not drawn)	.	.	-	.	.	.
COc1cccc(C(=O)NC2CCN(CC(=O)Nc3nccs3)CC2)c1	-	-	24µM	-	-	-
Cc1cccn2c(=O)c(/C=C(\C#N)C(=O)NC3CCS(=O)(=O)C3)c(N3CCC(C(N)=O)CC3)nc12 (stereo not drawn)	-	-	-	-	-	-
CCOC(=O)CSC1=C(C#N)C(c2ccccc2F)C(C(C)=O)=C(C)N1 (stereo not drawn)	63.1µM	-	-	-	-	?
Cc1cc(Cl)n2c(nc3ccccc32)c1C#N	-	-	?	-	40µM	7.1µM
CCn1c2ccccc2c2cc(/C=C3\C=Cc4ccccc43)ccc21	.	-	.	.	.	-
O=C(Oc1cccc(C(=S)N2CCCCC2)c1)c1ccccc1	-	-	-	-	-	-
CCc1nnc(SCc2nc(-c3ccc(OC)cc3)oc2C)c2cc3sccc3n12	.	-	.	-	-	-
CCC(CC)c1nnc(NC(=O)c2nc3nc(C)cc(C)n3n2)s1	56µM	-	-	-	-	-
CCOc1ccc(NC(=S)NCC(c2cccnc2)N2CCOCC2)cc1 (stereo not drawn)	-	-	27µM	-	-	-
SMILES	Sfp inh	TrxR1 substrate	PLK1 PBD inh	IDH1 R132H inh	VDR inh	TrxR1 inh
Nc1cc(=O)[nH]c(SCC(=O)Nc2cc([N+](=O)[O-])ccc2Cl)n1	-	-	21µM	-	-	-[11.4 µM]
COC(=O)c1sccc1NC(=O)c1cccnc1	-	-	26.7µM	-	-	-
N#CC(C#N)=C(N)/C(C#N)=C/c1ccc2[nH]ccc2c1	-	.	.	.	50µM!	.
COCCNc1c2c(c(C#N)c3nc4ccccc4n13)CCCC2	-	-	-	-	-	-
CCCC(=O)Nc1nnc(S(=O)(=O)N(C)Cc2ccco2)s1	44.7µM	-	26.7µM	-	?	39.8µM
O=c1cnc2cnc(Nc3ccccc3)nc2n1C[C@H]1CCCO1	-	.	.	.	-	.
Clc1ccc[n+](CCCCC[n+]2cccc(Cl)c2)c1	.	-	.	.	.	?
Cc1csc(N/N=C\c2cccnc2)n1	56.2µM	-	-	-	-	?
CC/C(=C\c1ccccc1)c1cccc2oc3ccccc3c12	.	-	.	.	.	-
O=C(Nc1cccc(NC(=O)c2ccccc2[N+](=O)[O-])n1)c1ccccc1[N+](=O)[O-]	-	-	2.7µM	-	-	-
CCOC(=O)/C(=C\c1ccc([N+](=O)[O-])o1)NC(=O)c1ccccc1	-	-	-	-	-	7.9µM
O=c1[nH]c(=O)c2nc3c4ccccc4c4ccccc4c3nc2[nH]1	?	-	21µM	-	-	-
O=C1Nc2cccnc2N(C(=O)CCl)c2ccccc21	-	-	-	-	-	12.6µM
Cc1cccc(-c2noc(CN(C(=O)c3ccc4c(c3)OCO4)C(C)C)n2)c1	-	-	27µM	-	-	-
COc1cc2c(cc1OC)-c1cc(=Nc3c(C)cc(C)cc3C)n(C)c(=O)n1CC2	71µM!	-	.	.	-	-
CCC1=NN2C(=N)/C(=C\c3ccc(SCc4ccco4)o3)C(=O)N=C2S1	45µM	-	?	-	-	-
CCNC(=O)CCSc1nc(C)cc(C)n1	32µM	-	-	-	-	-
Cc1cc(=S)nc(-c2ccccn2)[nH]1	35µM	-	?	-	-	?
CCOC(=O)c1ccc(NC(=O)c2cc3c([nH]c2=O)CC(c2ccccc2)CC3=O)cc1 (stereo not drawn)	.	-	.	-	-	-
CC(=O)OC[C@H]1O[C@@H](O[C@H]2C[C@]3(C)C(C[C@@H](O)C4C([C@]5(C)CC[C@@H](C(C)(C)O)O5)CC[C@]43C)[C@@]3(C)CC[C@H](O)C(C)(C)C23)[C@H](O[C@@H]2O[C@@H](C)[C@H](O)[C@@H](O)[C@H]2O)[C@@H](O)[C@@H]1O (stereo partly drawn)	.	-	-	-	-	-
O=C1OCCC1=COCCCCCOC=C1CCOC1=O	.	.	-	-	.	.
O=c1oc2ccccc2c2c1C1O[C@](c3ccsc3)(Cc3c1ccc1ccccc31)O2	-	.	.	.	.	.
CC(C)(C)c1ccc(-n2ncc3c2CCCC3NC(=O)CN2CCCC2=O)cc1 (stereo not drawn)	-	-	-	-	-	-
O=C(Nc1cccc(S(=O)(=O)NC2=NCCC2)c1)c1cc(Cl)ccc1[N+](=O)[O-]	.	-	-	-	-	-
COc1cccc([C@@H]2Oc3ccc(OC)cc3C[C@H]2OC(=O)Nc2cc(OC)c(OC)c(OC)c2)c1	?	.	.	.	-	.
COc1cccc(CNC(=O)C2CCN(S(=O)(=O)c3ccc(C)cc3)CC2)c1	-	-	-	-	-	-
Cc1cc(I)ccc1Nc1c(C(=O)NOCC2CC2)cc(F)c(F)c1F	-	.	.	.	-	.
CC(=O)NC(CC(=O)OCC(=O)c1c(N)n(C)c(=O)n(C)c1=O)c1ccccc1 (stereo not drawn)	-	-	24µM	-	?	-
Cc1ccc(OCCNC(=O)/C=C/c2ccco2)cc1C	10µM	-	-	-	?	11µM
